Bioassay records as filed in PubChem.
Many of the other results were omitted from the sample, so hits are more common in it than they were.
PNC assembly inh = blocks assembly of the perinucleolar compartment. 140,000 compounds, 3.1% hits. AID 2417. PC3M PTB-GFP, PNC prevalence imaging, 16 h; stronger effect = lower value. activity change (PNC), negative = inhibition, % at 10 µM;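 active = readout at or below -70, meaning at least 70% loss of cells showing the perinucleolar compartment, a nuclear body marking cancer cells; inconclusive = readout between -30 and a set limit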;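 also: plate controls were DMSO wells for no effect and camptothecin positive control wells for full effect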
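PC3M cells stably expressing PTB-GFP, 750–1000 cells/well, treated 16 h at 37 °C with compound (23 nl of library stock), in duplicate. After paraformaldehyde fixation and Hoechst stain, imaged at 20x; PNC prevalence scored by image analysis.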
12-hLO inh = blocks human 12-lipoxygenase activity | Potency, µM (highest dose often 57.1 µM), without a hit: at the highest dose activity change, negative = inhibition, usual class: inhibitors | 150,000 compounds, 0.12% hits | P18054 | purified 12-hLO, xylenol orange hydroperoxide absorbance; also: potency is read from the fitted curve at half-maximal effect; nearly all actives have a fitted effect of over 55% in size
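Xylenol orange chromogenic assay: hydroperoxide from 12hLO oxidises Fe(II), giving red-shifted Fe(III)-XO absorbance. Conditions: 150 nM enzyme, 40 uM arachidonic acid, 25 mM Hepes pH 7.0, 0.01% Triton X-100, 30 min, room temperature.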
IMPase Li inh = membrane-permeable IMPase blocker, potentiated with lithium; CHO-M1 cells, IP1 TR-FRET (IP-One), carbachol + lithium; Potency, µM (top dose mostly 59.4 µM), for inactives: at the top dose activity, negative = IMPase inhibition, most hits filed as inhibitors; 210,000 compounds, 0.35% hits; AID 1457;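 also: IP1 builds up when IMPase is blocked and the TR-FRET signal falls; potency is read from the fitted curve at half-maximal effect; plate controls were basal vehicle for no effect and high inhibitor control for full effect; nearly all actives have a fitted effect of over 50% in size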
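Readout is a homogeneous TR-FRET IP1 immunoassay (Ex 320, Em 665 and 620), where raised cytosolic IP1 lowers signal. Cells were CHO-M1 treated 30 min at 37C with test compounds plus a little lithium; AC50 values came from Hill-equation fitting.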
ALOX15B inhib = 15-hLO-2 (ALOX15B) enzyme inhibition. O15296. purified 15hLO-2, xylenol orange hydroperoxide absorbance. Potency, µM (titrated, usually from 57.1 µM), for the others: at the highest dose activity change, negative = inhibition, usual class: inhibitors. 110,000 compounds, 0.56% hits; also: potency is read from the fitted curve at half-maximal effect; nearly all actives have a fitted effect of over 60% in size
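Screening format was qHTS against 50 nM purified 15hLO-2 in Hepes pH 7.5 with detergent. Activity follows hydroperoxide formation from 45 uM arachidonic acid, measured as 573:405 nm absorbance ratio of the ferric-xylenol orange complex.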
IMPase cell inh = cell-permeable inhibitors of inositol monophosphatase (IMPase). P97697. CHO-M1 cells, IP1 accumulation, HTRF TR-FRET ratio. inhibition (IP1 accumulation), % at 46.1 µM. 120,000 tested, under 10 active; active = well fitted curve in the direction sought with a large enough effect in the signal ratio, not every such curve was filed as active; inconclusive = small, poorly fitted or top-dose-only effect, or a change in a side signal; inactive = no such curve, though single readings can be large or run the other way; the % refers to the signal ratio;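 also: cells stimulated with carbachol in lithium chloride buffer; plate controls were DMSO basal wells for no effect and reference inhibitor wells for full effect; higher means more IMPase inhibition seen as more IP1 and lower FRET ratio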
Target sequence (P97697 whole entry, looked up): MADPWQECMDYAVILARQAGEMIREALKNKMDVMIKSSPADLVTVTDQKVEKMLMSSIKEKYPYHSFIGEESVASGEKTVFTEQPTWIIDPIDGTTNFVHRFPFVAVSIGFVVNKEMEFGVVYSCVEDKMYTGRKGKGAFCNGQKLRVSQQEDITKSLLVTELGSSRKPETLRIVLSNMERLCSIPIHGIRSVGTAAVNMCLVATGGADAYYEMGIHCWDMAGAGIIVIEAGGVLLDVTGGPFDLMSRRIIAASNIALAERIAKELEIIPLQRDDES
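In this qHTS, compounds (final up to 46 uM) act on CHO-M1 cells that are then activated through the M1 receptor with carbachol, in pH 7.4 buffer containing 50 mM LiCl, for 30 min. IP1 accumulation is quantified by the IP-One immunoassay.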
The depositor's hits bear a star; ? = inconclusive; / = not tested or not shown; [ ] = remark or other dose. Unless noted, calls follow the shape of the dose curve; as a rule, active = well fitted curve in the direction sought with a large enough effect; inconclusive = small, poorly fitted or top-dose-only effect, or another doubt; inactive = no such curve, though single readings can be large; an effect the other way counts as inactive or inconclusive. Unless noted, % is scaled to controls: 0 for no effect and ±100 for the full control effect.

SMILES	PNC assembly inh	12-hLO inh	IMPase Li inh	ALOX15B inhib	IMPase cell inh
COC(=O)CNC(=O)C(C)NC(=O)OCc1ccccc1 (stereo not given)	-127*	4%	-3%[38.3 µM]	-1%	1
CC(=O)OC[C@@]12C(=O)[C@@H](O)[C@@H](C)[C@]3(C[C@@H](c4ccoc4)O[C@@H]3OC(C)=O)[C@H]1CCC[C@]21CO1	/	/	12%	/	/
O=C(CSc1nnc2scc(-c3ccccc3)n12)NCc1ccc2c(c1)OCO2	5	0%	23%[38.3 µM]	-4%	6
Cc1cc(C(=O)Nc2c(C)nn(Cc3c(Cl)cccc3Cl)c2C)no1	56	4%	5%[38.3 µM]	7%	0
COc1ccc(/C=C/c2ccncc2)cc1OC	-97*	-3%	5%	/	?
O=c1[nH]c2ccc(Br)cc2c(-c2ccccc2)c1N1CCOCC1	1	-5%	37%[38.3 µM]	-7%	4
O=C(NC(=S)Nc1nc2c(s1)CCCC2)c1ccc(C(=O)c2ccccc2)cc1	-124*	3%	-6%	/	/
Nc1c(-c2ccccc2)cnc2cc(-c3ccccc3)nn12	/	/	12%	/	/
COC(=O)N/N=C\c1cccc(OC(=O)c2cccs2)c1	/	/	1%	/	/
CCOC(=O)C1CCCN(Cc2c(Cl)cccc2Cl)C1 (stereo not given)	?	-8%	-9%[38.3 µM]	-13%	0
O=C(NN1CCOCC1)c1cc(S(=O)(=O)Nc2cccc(C(F)(F)F)c2)ccc1Cl	-98*	-1%	/	/	-7
COCCNC(=O)COC(=O)c1nsc(Cl)c1Cl	-109*	7%	-7%[38.3 µM]	-2%	1
O=c1c2ccccc2sn1-c1ccccc1	-12	13µM*	31%[38.3 µM]	1.3µM*	4
COc1ccc(Oc2nc3ccccc3nc2C(F)(F)F)cc1	32	3%	8%[38.3 µM]	5%	10
FC(F)Sc1nnc(-c2cccs2)n1-c1ccccc1	-80*	3%	3%[38.3 µM]	-2%	0
Cc1ccc(CS(=O)(=O)CCC(=O)NCC2CCCO2)cc1 (stereo not given)	-84*	-1%	9%[38.3 µM]	2%	-8
CCOC(=O)c1cnc(SC)nc1Oc1cccc(NS(=O)(=O)c2ccc(Cl)cc2)c1	-100*	9%	8%	/	5
COCCNc1nc2c(c(=O)n(C)c(=O)n2C)n1Cc1cccc(C)c1	-2	-4%	-1%[38.3 µM]	1%	3
CCOc1ccc(-c2[nH]ncc2-c2csc(C)n2)c(O)c1	-14	-1%	/	/	1
O=C(Cc1ccccc1)Nc1sc2c(c1C(=O)Nc1ccccc1Cl)CCCC2	/	/	/	/	0
Clc1cccc(-c2ccc(/C=N/n3cnnc3)o2)c1Cl	-100*	4%	-14%	/	-5
CCCCn1c(=O)nc2n(-c3ccc(F)cc3)c3ccccc3cc-2c1=O	/	/	/	/	-8
CC1=C(CCC(=O)O)c2cc3nc(cc4[nH]c(cc5[nH]c(cc1n2)c(C)c5C(C)O)c(C)c4C(C)O)C(C)=C3CCC(=O)O (stereo not given)	/	-6%	-15%	-20%	/
CC(=O)c1cnc2cc(-c3ccccc3)nn2c1C	?	2%	?	-5%	1
CCOC(=O)c1ccc(NC(=S)Nc2cccc(C)n2)cc1	-85*	-6%	0%	/	/
SMILES	PNC assembly inh	12-hLO inh	IMPase Li inh	ALOX15B inhib	IMPase cell inh
CCOC(=O)N1CCN(c2c(-c3ccc(C)c(C)c3)c(=O)c2=O)CC1	-100*	-7%	0%	/	-4
O=C(Nc1ccccc1)c1ccccc1OCc1cccc([N+](=O)[O-])c1	-99*	0%	9%	/	/
Cc1ccnc(NS(=O)(=O)c2ccc(NS(=O)(=O)c3ccccc3)cc2)n1	-100*	12%	-1%	/	-8
COc1ccc(S(=O)(=O)N(CCO)c2ccccc2CN(C)CC=Cc2ccc(Cl)cc2)cc1	/	-5%[0.00818 µM]	29%	27%[0.0915 µM]	/
CC1(C)CC(=O)C(C=NCC(N)=O)=C(O)C1	4	-2%	/	2%	3
c1nnc(NC2=NCCCCC2)s1	-19	1%	6%	2%	23
COc1ccc(S(=O)(=O)CCc2nnc(NC(=O)c3cccs3)s2)cc1	-30	-6%	?	-12%	?
CCC(=O)N=c1sc2c(C)cc(C)cc2n1CC(=O)OC	25	-9%	13µM*	1%	7
C/C(=N/O)c1ccc2cc(Br)c3ccccc3c2c1	/	0%[11.4 µM]	-2%	8%[11.4 µM]	/
Cc1cc(=O)oc2cc(O)c(O)cc12	/	2%	-8%	4%	/
COC(=O)[C@H](CCSC)NC(=O)Nc1ccc(C(C)=O)cc1	?	-1%	-6%[38.3 µM]	1%	4
COc1ccc(CN=C2NC(=O)CC(C(=O)Nc3cc(C)cc(C)c3)S2)cc1 (stereo not given)	-84*	-4%	0%	/	/
FC(F)(F)C(Cl)Br (stereo not given)	/	2%	6%	-4%	/
CSc1nc(C)c(Cl)c(C)c1C#N	?	-1%	-5%[38.3 µM]	14%	3
COC(=O)c1ccccc1NC(=O)C1CCCN(S(=O)(=O)c2ccc(F)cc2)C1 (stereo not given)	-89*	8%	13%	0%	-6
O=C(COC(=O)c1cccc([N+](=O)[O-])c1)c1ccc(OCc2ccccc2)cc1	-116*	-2%	11%	/	/
CCN(CC)CCCN1C(=O)C(O)=C(C(=O)c2cc3ccccc3o2)C1c1ccccn1 (stereo not given)	18	-8%	13µM*	-11%	?
Cc1ccc(-n2c(=S)[nH]c3sc4c(c3c2=O)CCC4)cc1	/	/	11µM*	/	/
CO[C@]1(NC(=O)C(C(=O)O)c2ccc(O)cc2)C(=O)N2C(C(=O)O)=C(CSc3nnnn3C)COC21 (stereo not given in full)	/	-4%	8%	23%	/
CCCc1nn(-c2cc(Cl)ccc2OC)c2c1C(=O)CCC2	-97*	-5%	10%[38.3 µM]	-2%	-7
COc1ccc(N=Nc2cnc(C)nc2-c2ccccc2)cc1	-85*	-1%	27%[38.3 µM]	-9%[11.4 µM]	-5[1.84 µM]
COc1ccccc1CN=Cc1[nH]c2ccc(Br)c(Cl)c2c1O	19	-22%	7.1µM*	-20%	?
O=C(NC(NC(=S)Nc1ccccc1C(=O)O)C(Cl)(Cl)Cl)c1ccco1 (stereo not given)	?	-1%	-4%	/	/
COc1c(O[C@H]2O[C@@H](CO)[C@@H](O)[C@@H](O)[C@@H]2O)cc2c(c1OC)-c1ccc(SC)c(=O)cc1[C@H](NC(C)=O)CC2	/	1%[25.6 µM]	1%	0%[25.6 µM]	1[20.6 µM]
O=C(CN1C(=O)c2cccc3cccc1c23)Nc1ccccc1Br	/	/	/	/	-2
COc1ccc(Cc2ccc(OC)c(N)c2)cc1N	?	5%	-8%[38.3 µM]	-1%	11
C=CCc1c(OC(C)=O)c2ccccc2n(C)c1=O	-106*	3%	-3%	/	/
C/C=C/C1=CC2=CC(=O)C(C)(OC(=O)c3c(C)cc(O)cc3O)C(=O)C2=CO1 (stereo not given)	/	/	-3%	/	/
O=C(O)COc1ccc(/C=N/n2c(COc3ccccc3)nc3ccccc3c2=O)cc1	-115*	-1%	/	/	-3
